The record followed here is PubChem BioAssay.

Broadly, the inhibition is the change of the read-out against control, counted positive when it falls.

Values without a mark were called inactive. How the calls were made is not given here.

In this assay the target is Pantothenate synthetase (Mycobacterium tuberculosis (strain ATCC 25618 / H37Rv)) (UniProt P9WIL5). Nature of the assay: Recombinant Mtb pantothenate synthetase (PanC) inhibitors, coupled enzyme, confirmatory (AID 375).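 Further: 0% = full reaction with vehicle and 100% = no enzyme background.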 Particulars: coupled enzyme assay; at 10 µM, stronger effect = higher value.
Chain of Pantothenate synthetase (Mycobacterium tuberculosis (strain ATCC 25618 / H37Rv)) (P9WIL5 whole entry, looked up): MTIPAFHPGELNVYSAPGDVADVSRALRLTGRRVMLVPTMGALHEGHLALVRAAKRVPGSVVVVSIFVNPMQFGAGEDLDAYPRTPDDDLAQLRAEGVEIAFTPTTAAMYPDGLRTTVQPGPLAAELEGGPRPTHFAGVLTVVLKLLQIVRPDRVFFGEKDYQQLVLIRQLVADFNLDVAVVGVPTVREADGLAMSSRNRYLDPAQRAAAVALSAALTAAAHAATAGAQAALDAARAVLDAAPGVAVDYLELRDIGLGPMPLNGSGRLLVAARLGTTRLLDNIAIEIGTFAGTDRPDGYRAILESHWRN
For the molecule `Cc1cc(N2C(=O)C3C4C=CC(C4)C3C2=O)ccc1Br` (stereo not given), the inhibition is 0%.

In the case of `Nc1nnc(SCCOc2ccccc2)s1`, the inhibition is 3%.

As to `CCOc1ccc2nc(SCc3ccc(C(=O)OC)o3)[nH]c2c1`, the inhibition was 0%.

Take `CC(=O)N1CCc2cc(S(=O)(=O)NCCC(=O)Nc3cc(C)cc(C)c3)ccc21`: the inhibition was 2%.

On to `COc1ccc(Cl)c(NC(=O)NCCN2CCN(c3ccccc3)CC2)c1`, for which the inhibition was 0%.

As to `CCN(CC)c1ccc(NC(=O)c2cncc(Br)c2)cc1`, the inhibition is 0%.

`CCn1c(SCC(=O)c2ccc(OC)cc2)nnc1C(C)NC(=O)c1ccc(OC)cc1` (stereo not given): the inhibition was 3%.

Consider `CCOC(=O)c1cnn(-c2ncnc3c2cnn3Cc2ccccc2)c1N`, for which the inhibition is 5%.

In the case of `Cc1c(NC(=O)CSc2nnc3sc4ccccc4n23)c(=O)n(-c2ccccc2)n1C`, the inhibition was 0%.

Take `CCOC(=O)c1sc2ncn(/N=C/N(C)C)c(=O)c2c1C`: the inhibition was 8%.

As for `Cn1c2c(c(=O)n(C)c1=O)C(CC(=O)Nc1ccccc1)C(=O)N2` (stereo not given), the inhibition is 7%.

With `Cc1ccc(C(=O)NCc2ccc3c(c2)OCO3)cc1S(=O)(=O)N1CCCCC1`, the inhibition is 0%.

Turning to `CC(=O)Nc1ccc(NC(=O)C(C)Oc2ccccc2F)cc1` (stereo not given), the inhibition was 0%.

As for `Cc1cc(C2C(C#N)=C(N)SC(N)=C2C#N)c(C)s1`, the inhibition is 0%.

For `CCOC(=O)CC12CN3CN(C1)CC(CC(=O)OCC)(C3)C2=O`, the inhibition is 1%.

For `CCn1c(SCC(=O)Nc2ccc3c(c2)OCO3)nnc1-c1ccccc1O`, the inhibition is 2%.

On to `O=C(CN1C(=O)COc2ccccc21)NCCCN1CCN(Cc2ccccc2)CC1`, for which the inhibition was 0%.

With `COc1cc(CNc2ccc(N3CCOCC3)c(C(=O)O)c2)ccc1OCC(N)=O`, the inhibition is 1%.

In the case of `CCCOc1ccc2nc(NC(=O)OC)[nH]c2c1`, the inhibition is 0%.

Consider `C=CCOC(=O)C(C#N)c1nc2ccccc2nc1N1CCN(Cc2ccccc2)CC1` (stereo not given), for which the inhibition was 2%.

Regarding `Cc1nnc(Nc2ccccn2)c2ccccc12`, the inhibition was 0%.

Take `C=CCSC1=C(C#N)C(c2ccccc2OCC)CC(=O)N1` (stereo not given): the inhibition is 0%.

Regarding `O=C(CSc1nnc(Cc2cc(=O)[nH]c(=O)[nH]2)n1-c1ccccc1)NCC1CCCO1` (stereo not given), the inhibition was 0%.

Regarding `Cc1cccc(NC(=O)c2ccc(S(=O)(=O)N(C)C)cc2)n1`, the inhibition was 0%.

Turning to `O=C(Nc1ccc(F)cc1)NC1CCN(Cc2nnnn2Cc2ccco2)CC1`, the inhibition was 0%.

As for `Cc1ccc(NC(=O)Nc2ccc3c(c2)N(C)C(=O)CS3)nc1`, the inhibition was 5%.

Turning to `Cc1ccc(CNC(=O)CCCn2c(=O)c3ccccc3n(CC(=O)NCc3ccco3)c2=O)cc1`, the inhibition is 0%.

In the case of `CC(C)(C)C(=O)N=C1SC2CS(=O)(=O)CC2N1c1ccc2c(c1)OCO2` (stereo not given), the inhibition was 0%.

For the molecule `COc1ccc2ccccc2c1CN1CCCC(CO)C1` (stereo not given), the inhibition was 0%.

As to `O=C(NC1CC1)C1CCC(=O)N1C1CCCC1` (stereo not given), the inhibition was 4%.

Turning to `c1ccc2c(-c3nc(C4CCCCC4)no3)cc(-c3ccncc3)nc2c1`, the inhibition is 1%.

`CCOC(=O)Cn1c(CN2CCOCC2)nc2c1c(=O)[nH]c(=O)n2C`: the inhibition was 0%.

Regarding `COC(=O)c1cc(Br)c(=O)n(Cc2cccnc2)c1`, the inhibition is 9%.

On to `COCCOC(=O)c1c(C)oc2ccc(NS(=O)(=O)c3ccc(F)cc3)cc12`, for which the inhibition is 3%.

Consider `c1n[nH]c(SCCCCSc2ncn[nH]2)n1`, for which the inhibition was 6%.

Take `O=C(Nc1ccccc1N1CCN(c2ccc(F)cc2)CC1)c1ccccc1`: the inhibition is 0%.

For the molecule `COc1ccc(CNC(=O)Cn2nc(C(F)(F)F)c3c2CCC3)cc1`, the inhibition was 3%.

`Cc1ccc(Oc2ccc(-c3nc(N)nc(N)n3)cc2)cc1`: the inhibition is 7%.

For `COc1ccc(C(=O)CSc2nc(C)cc(=O)[nH]2)cc1`, the inhibition was 0%.

Regarding `CC(C)C12CN3CC(C(C)C)(CN(C1)C3c1ccc3c(c1)OCO3)C2=O` (stereo not given), the inhibition is 0%.
